Assay results taken from PubChem BioAssay (EPA / NIEHS).
Several values for one entry are separate records, joined by “and”; a condition that tells them apart may be missing. Equal entries are not always repeated. Records with an inconclusive call do not appear. Where a structure was tested more than once in an assay, its records may differ in their call. Activity calls are given as the source filed them. The calls were made as follows, unless noted: active = hit-call score of the fitted dose curve at least 0.9, where 1 is the maximum; inconclusive = response in the unintended direction; inactive = score below 0.9.

Experiments:
[1] = target: human Peroxisome Proliferator-activated Receptor alpha (PPARa), PPARA (gene 5465) (UniProt Q07869); assay: ATG_PPARa_TRANS: Attagene TRANS-FACTORIAL HepG2 Assay for human Peroxisome Proliferator-activated Receptor alpha (PPARa) (AID 2283001);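 as to AC50: potency for gain of reporter signal over DMSO so agonist or activator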
Sequence of human Peroxisome Proliferator-activated Receptor alpha (PPARa), PPARA (gene 5465) (Q07869 whole entry, looked up, the tested form may be a part): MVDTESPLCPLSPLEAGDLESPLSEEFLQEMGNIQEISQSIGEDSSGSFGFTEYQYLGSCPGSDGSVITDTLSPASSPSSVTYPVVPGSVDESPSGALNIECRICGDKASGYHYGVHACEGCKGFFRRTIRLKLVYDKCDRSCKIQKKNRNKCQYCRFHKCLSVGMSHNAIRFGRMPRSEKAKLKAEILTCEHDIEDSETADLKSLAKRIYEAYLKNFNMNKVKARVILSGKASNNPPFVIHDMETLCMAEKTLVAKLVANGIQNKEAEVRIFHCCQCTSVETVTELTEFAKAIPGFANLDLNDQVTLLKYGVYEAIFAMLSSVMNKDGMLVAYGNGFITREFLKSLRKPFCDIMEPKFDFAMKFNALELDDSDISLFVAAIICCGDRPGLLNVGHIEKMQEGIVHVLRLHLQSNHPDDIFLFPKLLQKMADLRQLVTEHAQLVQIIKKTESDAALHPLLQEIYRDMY
In short: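 Gain-of-signal endpoint: reporter mRNA induction relative to DMSO, detected by fluorescent RT-PCR and capillary electrophoresis. HepG2 cells transiently carried GAL4-UAS-driven reporter units plus NR-Gal4 fusion; exposure lasted 24 h.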

[2] = target: human Peroxisome Proliferator-activated Receptor delta (PPARd), PPARD (gene 5467) (UniProt Q03181); assay: ATG_PPARd_TRANS: Attagene TRANS-FACTORIAL HepG2 Assay for human Peroxisome Proliferator-activated Receptor delta (PPARd) (AID 2283002)
Sequence of human Peroxisome Proliferator-activated Receptor delta (PPARd), PPARD (gene 5467) (Q03181 whole entry, looked up, the tested form may be a part): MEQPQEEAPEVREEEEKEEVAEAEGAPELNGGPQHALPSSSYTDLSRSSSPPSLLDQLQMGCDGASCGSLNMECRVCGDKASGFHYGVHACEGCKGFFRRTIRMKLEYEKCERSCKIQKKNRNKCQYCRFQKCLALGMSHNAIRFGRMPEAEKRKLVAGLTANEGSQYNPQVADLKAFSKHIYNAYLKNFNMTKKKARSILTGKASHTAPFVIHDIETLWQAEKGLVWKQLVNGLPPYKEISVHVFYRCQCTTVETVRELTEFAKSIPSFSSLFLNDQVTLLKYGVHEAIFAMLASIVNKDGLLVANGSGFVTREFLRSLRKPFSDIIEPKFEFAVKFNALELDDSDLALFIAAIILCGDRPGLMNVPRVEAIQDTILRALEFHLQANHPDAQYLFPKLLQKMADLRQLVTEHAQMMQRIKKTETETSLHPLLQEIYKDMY
In short: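 Measured quantity: GAL4-UAS reporter transcript induction in HepG2 after 24 h chemical dosing, with NR-Gal4 chimeras supplied by transient transfection. Detection by RT-PCR and capillary electrophoresis; upward fit against DMSO.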

[3] = target: Peroxisome proliferator-activated receptor gamma (Homo sapiens) (UniProt P37231); assay: ATG_PPARg_TRANS: Attagene TRANS-FACTORIAL HepG2 Assay for human Peroxisome Proliferator-activated Receptor-gamma (PPARg) (AID 2283007)
Sequence of Peroxisome proliferator-activated receptor gamma (Homo sapiens) (P37231 whole entry, looked up): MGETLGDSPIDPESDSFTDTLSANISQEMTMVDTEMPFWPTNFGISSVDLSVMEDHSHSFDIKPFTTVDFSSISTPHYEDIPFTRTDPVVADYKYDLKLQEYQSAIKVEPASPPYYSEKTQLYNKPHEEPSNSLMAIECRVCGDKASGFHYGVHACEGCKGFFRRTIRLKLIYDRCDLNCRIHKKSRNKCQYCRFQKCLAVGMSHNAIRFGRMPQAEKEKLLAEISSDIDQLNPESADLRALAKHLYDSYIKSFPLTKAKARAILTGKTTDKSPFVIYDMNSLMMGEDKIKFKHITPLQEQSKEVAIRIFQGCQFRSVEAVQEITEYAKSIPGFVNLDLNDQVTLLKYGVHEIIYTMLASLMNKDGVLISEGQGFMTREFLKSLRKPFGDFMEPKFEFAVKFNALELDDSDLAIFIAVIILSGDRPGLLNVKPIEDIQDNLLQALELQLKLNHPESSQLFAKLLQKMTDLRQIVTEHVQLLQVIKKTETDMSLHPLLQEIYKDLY
In short: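 Twenty-four hours after chemical dosing of transiently transfected HepG2 cells, isolated RNA was converted to cDNA, reporter sequences amplified and 6-FAM-labelled, then HpaI-digested and analysed by capillary electrophoresis. Signal increase against DMSO was fitted.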

[4] = target: human RAR-related Orphan Receptor beta (RORb), RORB (gene 6096) (UniProt Q92753); assay: ATG_RORb_TRANS: Attagene TRANS-FACTORIAL HepG2 Assay for human RAR-related Orphan Receptor beta (RORb) (AID 2283010)
Sequence of human RAR-related Orphan Receptor beta (RORb), RORB (gene 6096) (Q92753 whole entry, looked up, the tested form may be a part): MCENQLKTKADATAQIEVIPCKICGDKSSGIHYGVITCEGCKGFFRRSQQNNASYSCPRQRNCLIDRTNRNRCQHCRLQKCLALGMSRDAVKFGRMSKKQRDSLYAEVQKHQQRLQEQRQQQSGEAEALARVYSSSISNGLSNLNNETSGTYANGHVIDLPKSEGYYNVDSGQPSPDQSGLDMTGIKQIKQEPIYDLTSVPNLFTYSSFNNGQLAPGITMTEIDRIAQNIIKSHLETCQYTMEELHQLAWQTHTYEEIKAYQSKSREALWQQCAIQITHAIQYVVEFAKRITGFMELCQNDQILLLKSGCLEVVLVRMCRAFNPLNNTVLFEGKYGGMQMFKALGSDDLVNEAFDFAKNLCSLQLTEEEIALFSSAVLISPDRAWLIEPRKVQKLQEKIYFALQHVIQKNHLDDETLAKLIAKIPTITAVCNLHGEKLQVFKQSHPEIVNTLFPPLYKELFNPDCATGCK
In short: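 HepG2 cells transiently transfected with GAL4-UAS reporter units expressing chimeric NR-Gal4 protein; reporter mRNA measured 24 h after dosing by RT-PCR, 6-FAM labelling and capillary electrophoresis. Gain-of-signal fitted relative to DMSO baseline.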

[5] = target: Retinoic acid receptor alpha (Homo sapiens) (UniProt P10276); assay: ATG_RARa_TRANS: Attagene TRANS-FACTORIAL HepG2 Assay for human Retinoic Acid Receptor alpha (RARa) (AID 2283005)
Sequence of Retinoic acid receptor alpha (Homo sapiens) (P10276 whole entry, looked up, the tested form may be a part): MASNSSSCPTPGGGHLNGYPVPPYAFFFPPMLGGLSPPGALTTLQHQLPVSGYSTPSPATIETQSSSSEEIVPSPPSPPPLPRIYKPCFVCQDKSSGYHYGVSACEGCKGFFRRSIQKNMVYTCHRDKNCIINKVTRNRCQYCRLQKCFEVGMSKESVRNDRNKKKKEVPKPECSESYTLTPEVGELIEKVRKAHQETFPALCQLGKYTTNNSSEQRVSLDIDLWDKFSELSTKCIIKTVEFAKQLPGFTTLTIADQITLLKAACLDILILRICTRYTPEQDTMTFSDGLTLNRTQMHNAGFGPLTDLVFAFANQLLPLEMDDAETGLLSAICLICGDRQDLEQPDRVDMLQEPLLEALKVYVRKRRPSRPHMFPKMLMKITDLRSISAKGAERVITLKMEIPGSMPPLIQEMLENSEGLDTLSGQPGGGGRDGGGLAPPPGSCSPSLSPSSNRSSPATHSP
In short: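 HepG2 cells transiently transfected with multiple reporter units expressing chimeric RARα-GAL4 fusion, with GAL4-UAS-driven reporters. After 24 h compound exposure, reporter mRNA induction quantified by RT-PCR and capillary electrophoresis with fluorescent labeling; gain-of-signal fitted relative to DMSO control.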

[6] = target: Nuclear receptor subfamily 1 group I member 2 (Homo sapiens) (UniProt O75469); assay: ATG_PXR_TRANS: Attagene TRANS-FACTORIAL HepG2 Assay for human Pregnane X Receptor (PXR) (AID 2283008)
Sequence of Nuclear receptor subfamily 1 group I member 2 (Homo sapiens) (O75469 whole entry, looked up, the tested form may be a part): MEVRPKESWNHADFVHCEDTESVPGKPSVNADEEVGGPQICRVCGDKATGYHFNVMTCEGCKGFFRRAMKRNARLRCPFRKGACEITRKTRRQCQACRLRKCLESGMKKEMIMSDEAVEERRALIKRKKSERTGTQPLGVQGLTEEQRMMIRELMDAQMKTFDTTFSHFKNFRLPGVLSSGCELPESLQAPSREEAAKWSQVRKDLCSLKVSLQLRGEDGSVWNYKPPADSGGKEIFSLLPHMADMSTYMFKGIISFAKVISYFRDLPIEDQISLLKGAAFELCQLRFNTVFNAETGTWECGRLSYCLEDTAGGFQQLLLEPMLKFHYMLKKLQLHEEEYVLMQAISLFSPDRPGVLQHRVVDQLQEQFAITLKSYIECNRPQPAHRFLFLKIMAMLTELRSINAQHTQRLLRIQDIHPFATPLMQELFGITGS
In short: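 HepG2 cells transiently transfected with GAL4-UAS reporter units and PXR-Gal4 chimera, exposed 24 h. Reporter mRNA quantified by RT-PCR, fluorescent labelling, HpaI digestion and capillary electrophoresis; gain of signal vs DMSO.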

[7] = target: human Retinoic Acid Receptor gamma (RARg), RARG (gene 5916) (UniProt P13631); assay: ATG_RARg_TRANS: Attagene TRANS-FACTORIAL HepG2 Assay for human Retinoic Acid Receptor gamma (RARg) (AID 2283009);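 as to AC50: AC50 is for reporter induction above DMSO meaning RARg activation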
Sequence of human Retinoic Acid Receptor gamma (RARg), RARG (gene 5916) (P13631 whole entry, looked up, the tested form may be a part): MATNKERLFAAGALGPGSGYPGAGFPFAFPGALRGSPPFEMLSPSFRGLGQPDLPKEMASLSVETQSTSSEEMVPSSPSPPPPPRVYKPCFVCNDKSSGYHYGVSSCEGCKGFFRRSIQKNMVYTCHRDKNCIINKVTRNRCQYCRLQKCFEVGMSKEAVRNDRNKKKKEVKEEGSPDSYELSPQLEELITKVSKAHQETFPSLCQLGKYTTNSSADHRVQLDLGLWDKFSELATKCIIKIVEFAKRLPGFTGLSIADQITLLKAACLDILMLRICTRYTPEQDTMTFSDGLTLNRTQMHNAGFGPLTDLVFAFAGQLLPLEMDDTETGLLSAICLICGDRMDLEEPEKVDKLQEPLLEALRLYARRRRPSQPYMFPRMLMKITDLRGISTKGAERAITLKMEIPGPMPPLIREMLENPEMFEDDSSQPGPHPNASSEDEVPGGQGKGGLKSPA
In short: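 HepG2 transiently transfected with GAL4-UAS reporter units and chimeric NR-Gal4 constructs; 24 h compound exposure. Reporter mRNA quantified by RT-PCR, FAM labeling, HpaI digestion and capillary electrophoresis; gain-of-signal versus DMSO.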

[8] = read-out: Intercellular Adhesion Molecule 1 (ICAM1), ICAM1 (gene 3383); assay: BSK_3C_ICAM1: BioMAP Diversity Plus: 3C Assay for Intercellular Adhesion Molecule 1 (ICAM1) Biomarker Activity (AID 2283003; active = hit-call score of the fitted dose curve at least 0.9, where 1 is the maximum; inactive = score below 0.9); details: primary human endothelial cells (HUVEC); actives raise or lower the signal
In short: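 HUVEC primary cells stimulated under 3C conditions; ICAM1 measured by ELISA 24 h after compound dosing. Curves fitted bidirectionally against the DMSO baseline. Overt cytotoxicity checked by SRB staining of parallel cultures.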

[9] = target: human Retinoic Acid Receptor beta (RARb), RARB (gene 5915) (UniProt P10826); assay: ATG_RARb_TRANS: Attagene TRANS-FACTORIAL HepG2 Assay for human Retinoic Acid Receptor beta (AID 2283004)
Sequence of human Retinoic Acid Receptor beta (RARb), RARB (gene 5915) (P10826 whole entry, looked up, the tested form may be a part): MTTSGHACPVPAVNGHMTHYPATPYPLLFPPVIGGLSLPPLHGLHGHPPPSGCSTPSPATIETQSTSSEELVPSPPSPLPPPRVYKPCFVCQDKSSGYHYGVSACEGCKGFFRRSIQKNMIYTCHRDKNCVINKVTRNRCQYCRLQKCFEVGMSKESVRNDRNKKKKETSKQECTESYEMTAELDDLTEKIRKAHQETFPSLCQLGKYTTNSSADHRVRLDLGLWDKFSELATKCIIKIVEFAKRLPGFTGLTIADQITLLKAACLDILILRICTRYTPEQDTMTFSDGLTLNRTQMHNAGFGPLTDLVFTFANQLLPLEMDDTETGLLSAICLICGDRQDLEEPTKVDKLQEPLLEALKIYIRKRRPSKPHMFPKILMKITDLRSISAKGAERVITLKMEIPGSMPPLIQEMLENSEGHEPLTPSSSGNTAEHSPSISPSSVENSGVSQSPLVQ
In short: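 Fluorescent capillary-electrophoresis detection of GAL4-UAS reporter mRNA defines the endpoint, with induction over DMSO-treated wells scored as activity. Transiently transfected human hepatoma HepG2 cells expressing exogenous NR–Gal4 proteins are exposed to test chemicals for 24 h.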

[10] = BSK_3C_Proliferation: Cell Proliferation Assessment in the BioMAP Diversity Plus: 3C Assay (AID 2283006; active = hit-call score of the fitted dose curve at least 0.9, where 1 is the maximum; inactive = score below 0.9;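 as to AC50: potency may reflect either rise or fall in cell number versus DMSO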); details: primary human endothelial cells (HUVEC)
In short: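 Subconfluent HUVEC (3C system) cultured with chemical; relative cell number read at 48 h by sulforhodamine B total-protein staining (0.1% SRB after 10% TCA fixation, 560 nm). Bidirectional fit relative to DMSO.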

Measured: AC50

O=c1cc(-c2ccccc2)oc2ccc3ccccc3c12
active: [3] 0.708 µM
inactive: [1] | [2] | [3] | [4]

CCCCCCC(C)(C)C(=O)O
active: [1] 18 µM | [3] 46.3 µM
inactive: [2] | [5] | [6] | [7]

CCCCCCCCCCCC[N+](C)(C)CCCCCCCCCCCC
active: [7] 27.3 µM
inactive: [1] | [2] | [5] | [3] | [6] | [4]

COc1cc([N+](=O)[O-])ccc1N
inactive: [1] | [6]

CC(=O)Nc1ccc(S(N)(=O)=O)cc1
inactive: [1] | [2] | [6] | [7] | [4]

Brc1ccc(Oc2ccc(Br)cc2Br)cc1
inactive: [1] | [3]

O=S(=O)(O)C(F)(F)C(F)(F)C(F)(F)C(F)(F)C(F)(F)C(F)(F)C(F)(F)C(F)(F)C(F)(F)C(F)(F)F
active: [10] 13.3 µM
inactive: [2] | [8] | [9] | [5] | [3] | [6] | [7] | [4]

C=CC(=C)CC/C=C(\C)CCC=C(C)C
inactive: [2] | [8] | [9] | [5] | [10] | [4]
active: [6] 6.93 µM

CN(C)c1ccc(C(=C2C=CC(=[N+](C)C)C=C2)c2ccccc2)cc1
active: [8] 0.337 µM | [10] 0.0248 µM | [3] 1.75 µM and 1.45 µM
inactive: [2]

CCC(C)c1ccccc1O (stereo not drawn)
inactive: [1] | [8] | [10] | [3] | [4]

NC(C(F)(F)F)C(F)(F)F
inactive: [1] | [6] | [7]

CCCCC=O
inactive: [1] | [8] | [10] | [6] | [4]

c1cc[nH]c1
inactive: [1] | [9] | [3] | [7] | [4]

CCCCC(CC)C(=O)OCCOCCOCCOCCOC(=O)C(CC)CCCC (stereo not drawn)
inactive: [1] | [8] | [3]
active: [10] 20 µM

C=CC(=O)OCC(CO)(COCC(COC(=O)C=C)(COC(=O)C=C)COC(=O)C=C)COC(=O)C=C
inactive: [1] | [3] | [6]

C=CC(=O)OCCN(CC)CC
inactive: [1] | [9] | [5] | [3] | [7]

COc1ccccc1NC(=O)c1cc2ccccc2cc1O
inactive: [1] | [7]
active: [3] 8.06 µM | [6] 1.23 µM

CC1CNCC(C)O1 (stereo not drawn)
inactive: [1] | [9] | [3] | [6] | [7]

CC1=CC(=O)c2ccccc2C1=O
active: [6] 7.29 µM
inactive: [1] | [5] | [3] | [7] | [4]

FCOC(C(F)(F)F)C(F)(F)F
inactive: [1] | [2] | [7] | [4]

Cc1ccc(S(=O)(=O)O)cc1
inactive: [1] | [9] | [5] | [6] | [4]

O=C1C=CC(=O)N1c1cccc(N2C(=O)C=CC2=O)c1
inactive: [1] | [3] | [6] | [7]

COc1cccc(O)c1
inactive: [2] | [8] | [10]

O=C(O)C(F)(F)OC(F)(F)C(F)(F)OC(F)(F)C(F)(F)OC(F)(F)C(F)(F)C(F)(F)C(F)(F)F
inactive: [2] | [9] | [5] | [7] | [4]
active: [8] 45.4 µM and 53.1 µM | [10] 18 µM and 18.4 µM | [3] 13.1 µM and 19.1 µM

COc1cc(OC)nc(NC(=O)NS(=O)(=O)Nc2ccccc2C(=O)N(C)C)n1
inactive: [1] | [8] | [5] | [10] | [3]

CC(=O)Nc1ccc(O)cc1
inactive: [2] | [8] | [5] | [10]

C=CC(C)(CCC=C(C)C)OC(C)=O (stereo not drawn)
inactive: [1] | [8] | [3] | [4]
active: [10] 34.2 µM | [6] 29.5 µM

CCCCCCCCCCCCCCC
inactive: [2] | [8] | [10]

O=C(O)C(=O)O
inactive: [1] | [9] | [6] | [4]

CCCCCCCCCCCCCCCCCC[N+](C)(C)Cc1ccccc1
inactive: [1] | [9] | [5] | [6]
active: [8] 2.56 µM | [10] 0.281 µM | [3] 83.5 µM | [7] 89.2 µM

O=S(=O)(O)c1ccccc1
inactive: [1] | [3] | [6] | [7] | [4]

O=C(CCCN1CCC(O)(c2ccc(Cl)cc2)CC1)c1ccc(F)cc1
inactive: [1] | [8]
active: [10] 7.3 µM

O=C1c2ccc(O)c(O)c2C(=O)c2c(O)ccc(O)c21
inactive: [2] | [8] | [9] | [10] | [3] | [6] | [4]
active: [7] 50 µM

OCCN1CN(CCO)CN(CCO)C1
active: [8] 29.4 µM | [10] 24.2 µM
inactive: [2] | [9] | [5] | [3] | [7] | [4]

O=C(NCc1ncc(C(F)(F)F)cc1Cl)c1c(Cl)cccc1Cl
inactive: [2] | [8] | [9] | [5] | [10] | [7]
active: [3] 13.7 µM

Oc1c(Cl)ccc(Cl)c1Cl
active: [3] 19.5 µM
inactive: [1] | [5] | [7] | [4]

CCN(CC)CC
inactive: [1] | [2] | [6] | [7]

CCCCCCCCCCCCOC(=O)c1cc(O)c(O)c(O)c1
inactive: [5] | [7]
active: [1] 43.9 µM | [3] 20.8 µM | [6] 10.6 µM

CC[N+](CC)(CC)Cc1ccccc1
inactive: [2] | [8] | [9] | [5] | [10] | [6] | [7] | [4]

O=C(O)c1cccc(C(=O)O)n1
inactive: [2]

O=C(F)C(F)(F)C(F)(F)C(F)(F)C(=O)F
inactive: [1] | [5] | [6]

CCCCCCCC(OC)OC
inactive: [2] | [3]

C=Cc1ccc(O)c(OC)c1
active: [3] 8.33 µM | [6] 70.3 µM
inactive: [2] | [9] | [5] | [7]

CC(C)(C)C1CCCCC1O (stereo not drawn)
inactive: [2] | [9] | [6] | [7] | [4]

O=C(c1cc(O)c(O)c(O)c1)c1ccc(O)c(O)c1O
inactive: [2] | [9] | [6] | [7] | [4]

CC(C)c1c(C(=O)Nc2ccccc2)c(-c2ccccc2)c(-c2ccc(F)cc2)n1CC[C@@H](O)C[C@@H](O)CC(=O)O
inactive: [2]
active: [3] 20.3 µM and 19.6 µM | [6] 9.99 µM

CCO[Si](C)(C)OCC
inactive: [2] | [5] | [6]

Cc1cc(=O)oc2cc(O)ccc12
inactive: [2] | [3] | [6] | [4]
active: [6] 12 µM
